Bioassay records (PubChem BioAssay)
F508del corr – F508del CFTR correction, initial screen, CFBE line, single point. hit rate 0.36% among 350,000. CFBE cells, YFP halide quenching; stimulated with forskolin plus potentiator P3; % fluorescence drop versus neutral controls. activity (quench increase), % at 7.58 µM. AID 720511, 2013;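 active = mean added fluorescence quench of at least 8% versus neutral control, with both replicates also reaching 8%; inconclusive = only one of the mean or replicate conditions met; inactive = mean below 8% and not both replicates reaching 8%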;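 also: cells transiently co-express mutant CFTR-F508del with the halide-sensitive YFP; corrector assay measuring rescue of mutant channel to the surface after 24 h compound exposure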
Env fusion inh – inhibitors of HIV-1 Env-driven cell-cell fusion, primary screen, HeLa-JRFL effector, CEM21 target cells, luciferase | inhibition, % at 12.3 µM | hit rate 1.1% among 360,000 | AID 651610, 2012;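 active = mean replicate inhibition score of at least 50 and every replicate individually at or above 50; inconclusive = only one of the two criteria met; inactive = mean below 50 and not all replicates reaching 50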;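 also: 0% = plate neutral controls and 100% = maraviroc near 300 nM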
PAX8 reporter – inhibitors of PAX8-driven TPO luciferase reporter, primary screen, RMG-I cells, single concentration | inhibition, % at 12.6 µM | SteadyGlo, 24 h | AID 652154, 2013 | hit rate 1.2% among 360,000;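 active = mean replicate inhibition at least 60% with every replicate also reaching 60%; inconclusive = only one of the two criteria is met; inactive = mean below 60% and not all replicates reaching 60%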;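 also: luciferase light reporting Pax8 driven TPO promoter activity; plate controls were median of neutral control wells for no effect and mitoxantrone controls for full effect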
PGC1a acetyl inh – inhibitors of PGC1a acetylation signal, primary screen, cell-based, U2OS, AlphaScreen, inhibitor mode; AlphaScreen anti-acetyl-lysine; with virally co-expressed GCN5 acetyltransferase; inhibition, % at 15.6 µM; hit rate 0.17% among 350,000;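 active = every replicate shows inhibition of at least 40%; inconclusive = mean inhibition at least 40% but some replicate below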;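 also: 0% = neutral control wells and 100% = positive control wells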
EWS-Fli inh – EWS/Fli-driven NR0B1 reporter inhibitors, primary screen, A673 cells, NR0B1 luciferase, luminescence, MLPCN library; hit rate 0.67% among 350,000; viability-normalised; AID 651661, 2012; inhibition, % at 12.6 µM;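 active = mean inhibition of at least 50% after viability correction, with every replicate also passing that limit; inconclusive = mean reaches 50% but only one of two replicates passes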;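 also: firefly luciferase signal divided by Alamar Blue viability fluorescence both relative to DMSO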
GSIS activator – GLuc luminescence reporter in INS-1E cells, primary screen for activators of glucose-dependent secretion of insulin; INS-1E GLuc reporter insulin secretion, 2-3 h; activation, % at 16.6 µM; hit rate 0.61% among 370,000; AID 743287, 2014;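 active = lowest replicate activation of at least 40%, so every replicate reaches that level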;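 also: 0% = median of neutral control wells and 100% = median of IBMX positive control wells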
Active calls of the source: *; ? = inconclusive; nt = not tested or not shown; + = active, no number; [ ] = dose if it differs, or a comment. Rows were chosen to be rich in hits. Some 2.7% of all compounds tested hit in one or more screens of this group.

SMILES	F508del corr	Env fusion inh	PAX8 reporter	PGC1a acetyl inh	EWS-Fli inh	GSIS activator
CC[C@H](C)C1OC(=O)[C@@H](C)[C@@H](CC)NC(=O)[C@H](C)N(C)C(=O)C(C)(C)C(=O)C(C)NC(=O)[C@H](Cc2ccc(OC)cc2)N(C)C(=O)[C@H](C(C)C)N(C)C(=O)CNC(=O)[C@H](CC(C)C)N(C)C(=O)CNC1=O (some centres not stated)	nt	nt	nt	74*	nt	nt
C[C@@H]1CN([C@H](C)CO)C(=O)c2cc(NC(=O)C3CC3)ccc2O[C@@H]1CN(C)Cc1ccc(-c2ccccc2)cc1	-2	nt	nt	-11	11	-15
CCOc1cc(/C=N/N=C(N)N)ccc1OCc1ccc(Cl)cc1	nt	-2	31	56*	-4	nt
CC(C)NC(=O)N(C)C[C@@H]1OCCCC[C@H](C)Oc2ccc(NC(=O)Nc3ccc(C(F)(F)F)cc3)cc2C(=O)N([C@@H](C)CO)C[C@@H]1C	4	-19[16.7 µM]	69*	-8	4	8
N#C/C(=C\c1ccc([N+](=O)[O-])o1)c1nc2ccccc2[nH]1	nt	-141	32	nt	59*	-1
C=CCn1c(SCC(=O)Nc2nc(C)cs2)nnc1C(NC(=O)c1ccccc1)C(C)C (configuration not stated)	nt	112*	nt	2	nt	nt
CCOc1ccc(CNC(=O)C2CCN(c3nnc(C)c4c(C)n(-c5ccc(C)cc5)nc34)CC2)cc1	-4	0	-7	30	nt	-5
COc1ccc2nc(C)cc(Sc3nc4ccccc4s3)c2c1	1	58*	69*	33	-35	-13
O=C(NCCc1ccncc1)[C@@H]1[C@@H](CO)[C@@H]2Cn3c(ccc(-c4cccnc4)c3=O)[C@@H]2N1C(=O)C1CC1	-1	nt	0	nt	-8	-3
COc1ccc(S(=O)(=O)Nc2ccc3c(c2)C(=O)N([C@@H](C)CO)C[C@H](C)[C@H](CN(C)C)OCCCC[C@@H](C)O3)cc1	-1	-1[16.7 µM]	6	-2	nt	6
COc1ccc(C=NNC(=S)NN=Cc2ccc(OC)c(OC)c2)cc1OC	6	42	-118	5	-38	38
N#C[C@@H]1[C@H](c2ccc(-c3cccc(F)c3)cc2)[C@@H](CO)N1C(=O)NC1CCCCC1	-8	nt	nt	-26	2	-34
C[C@@H]1CN([C@H](C)CO)C(=O)Cc2cc(NC(=O)CCCCCC(=O)Nc3ccccc3N)ccc2O[C@@H]1CN(C)Cc1ccc(C(F)(F)F)cc1	0	44[16.7 µM]	69*	1	30	-1
C=C1C(=O)c2sccc2C(c2ccc(OC)c(OC)c2)C1COC(C)=O (configuration not stated)	-4	-51	115*	nt	77*	115*
COCCNc1nc(Oc2ccccc2)c2sccc2n1	1	13	-8	0	-4	22
COc1ccc(S(=O)(=O)Nc2ccc3c(c2)C(=O)N([C@@H](C)CO)C[C@H](C)[C@H](CN(C)Cc2ccc(C(F)(F)F)cc2)OCCCC[C@H](C)O3)cc1	3	0[16.7 µM]	108*	8	18	-13
CCCNC(=O)C[C@@H]1CC[C@H]2[C@@H](COC[C@H](O)CN2C(=O)Nc2cccc(Cl)c2)O1	0	nt	nt	3	nt	-8
C[C@@H]1CN([C@H](C)CO)C(=O)c2cccc(NC(=O)C3CC3)c2O[C@@H]1CN(C)Cc1ccc(C(=O)O)cc1	-1	9[16.7 µM]	-4	22	-3	5
CCOc1ccccc1CNC(=O)CCn1ccc2cc(S(=O)(=O)N3CCCCC3)ccc21	2	62*	14	1	20	9
CCOC(=O)c1cc(OC(=O)c2ccccc2OC)n(-c2ccccc2)n1	nt	-14	nt	2	nt	-1
CCCN(C)C[C@H]1OCCCC[C@@H](C)Oc2ccc(NC(=O)Nc3ccc(C(F)(F)F)cc3)cc2C(=O)N([C@H](C)CO)C[C@H]1C	0	8[16.7 µM]	82*	-2	-5	-5
CN(C)CCCN(C(=O)CCOc1ccccc1)c1nc2c(F)cccc2s1	-2	13	87*	-1	15	99*
O=C1Nc2c(Cl)cc(Cl)cc2C12Nc1ccccc1S2 (configuration not stated)	-3	55*	-69	nt	-50	-4
COc1cccc(/C=C2\SC(=S)N(CCCC(=O)N3CCCCC3CCO)C2=O)c1 (configuration not stated)	2	16	67*	6	?	-28
CCN(CC)CCCNc1nc2ccccc2c2[nH]c3ccc(OC)cc3c12	17*	-191	99*	nt	?	-14
SMILES	F508del corr	Env fusion inh	PAX8 reporter	PGC1a acetyl inh	EWS-Fli inh	GSIS activator
COC(=O)C1=C(C)N(Cc2cccc(C(F)(F)F)c2)C(=NCc2ccc(OC)cc2)NC1c1cccc(Cl)c1 (configuration not stated)	6	30	37	nt	46	+
Cc1cc2c(cc1C)C(c1ccccc1Br)CC(=O)N2 (configuration not stated)	nt	-11	9	0	14	nt
O=C(CSc1ccc(-c2ccco2)nn1)NC1CCCCC1	0	-12	-21	-3	0	1
CCOc1cccc2sc(N(CCN(C)C)C(=O)CCS(=O)(=O)c3ccccc3)nc12	-2	14	14	5	nt	3
CN1[C@@H]2c3ccc(-c4ccccc4)c(=O)n3C[C@H]1[C@H](CO)[C@H]2C(=O)N1CCC(Cc2ccccc2)CC1	1	nt	nt	nt	-5	-7
C[C@@H]1CN([C@H](C)CO)C(=O)c2cc(C#CCc3ccccc3)cnc2O[C@H]1CN(C)C(=O)C1CCC1	1	-6[16.7 µM]	-7	-1	23	54*
COc1cccc(C(c2c(N)n(C)c(=O)n(C)c2=O)C(C)[N+](=O)[O-])c1 (configuration not stated)	-1	2	-9	nt	-3	18
CCN1[C@H](C(=O)Nc2ccccc2)[C@@H](CO)[C@@H]2Cn3c(ccc(-c4ccc(F)cc4)c3=O)[C@@H]21	1	nt	nt	nt	-4	-8
CN(C)C(=O)C[C@H]1CC[C@@H]2[C@H](COC[C@H](O)CN2CC2CCCC2)O1	1	nt	-3	-1	10	11
Cc1nc2sc(-c3ccccc3)cc2c(=O)n1N	2	-12	41	1	69*	7
C/C(=N\NC(=O)c1nn(C)cc1Br)c1cccc(NC(=O)C(C)(C)C)c1	nt	nt	nt	4	nt	nt
COc1ccccc1NC(=O)N1CC[C@@H]2[C@H]1c1cc(-c3ccc(F)cc3)ccc1N(C)[C@@H]2CO	2	nt	23	4	-1	20
CC1(C)CC(=O)C2=C(C1)N1C(=C(C#N)C2c2ccc(Cl)cc2)N=C(N)c2ccccc21 (configuration not stated)	-1	15	67*	4	16	-20
O=C(/C=C/c1ccccc1)NC(NC(=S)Nc1ccc(Cl)cc1)C(Cl)(Cl)Cl (configuration not stated)	nt	61*	nt	-41	nt	nt
O=C(NC(=S)Nc1cccc2[nH]ncc12)c1ccccc1	-2	4	-172	17	-46	159*
C[C@@H]1CN([C@H](C)CO)C(=O)c2ccccc2-c2ccccc2CO[C@H]1CN(C)S(=O)(=O)c1ccc(Cl)cc1	5	11[16.7 µM]	-15	-26	1	-6
COc1cc2c(cc1OC)C(c1ccc(-c3ccc(Cl)c(Cl)c3)o1)=NCC2	nt	83*	nt	-5	nt	nt
CC1(C(=O)NS(=O)(=O)c2ccccc2Cl)CCN1C(=O)C1(c2ccccc2)CCCC1 (configuration not stated)	2	-1	10	nt	-4	92*
COc1ccc(-c2ocnc2C(=O)Nc2ccc(N3CCOCC3)cc2N2CCOCC2)cc1OC	-2	5	28	nt	3	85*
